Assay outcomes: PubChem, several laboratories
In the library only some 3.7% were active in any assay of this set; here they are far more common.
NALP3 yeast inh = inhibitors of NALP3 inflammasome in yeast. hit rate 0.39% among 330,000. Yeast reconstituted NLRP3/ASC/caspase-1, beta-gal luminescence, 24 h. inhibition, % at 10 µM. AID 2825;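 active = inhibition of 50% or more; inactive = inhibition below 50%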
tim23-1 inh = tim23-1 yeast growth inhibition | hit rate 1.3% among 330,000 | inhibition, % at 20 µM | S. cerevisiae tim23-1 growth, BacTiter-Glo luminescence, 24 h;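 active = growth inhibition of the mutant yeast at or above 50%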;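 also: temperature-sensitive mutant grown at 25 °C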
tim10-1 inh = tim10-1 yeast growth inhibition | inhibition, % at 20 µM | S. cerevisiae tim10-1 ts strain growth, BacTiter-Glo, 24 h | hit rate 2.2% among 330,000 | AID 463190;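 active = inhibition of at least 40%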;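 also: mutant grown at 25 °C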
PfHsp90 yeast 2 = reduces growth (ATP signal) of yeast expressing P. falciparum Hsp90; S. cerevisiae expressing PfHsp90, BacTiter-Glo ATP, 48 h; yeast lacking PDR1 and PDR3 efflux regulators; inhibition, % at 9.4 µM; hit rate 0.32% among 310,000; AID 504621;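 active = every replicate shows inhibition above about 80%, whatever the replicate mean, limit read from the data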
TIM10 inh = TIM10 yeast growth inhibition | inhibition, % at 10 µM | hit rate 1.4% among 330,000 | S. cerevisiae TIM10 strain growth, BacTiter-Glo luminescence, 24 h;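 active = inhibition of 40% or more at the single tested concentration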;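 also: wild-type TIM10 isogenic control strain grown at permissive 25 °C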
tim10-1 conf = tim10-1 yeast growth inhibition, confirmed. inhibition, % at 20 µM. S. cerevisiae tim10-1 ts strain growth, BacTiter-Glo, 24 h. shares compounds with tim10-1 inh. hit rate 56% among 7,400;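 active = inhibition of yeast growth at or above a set limit in either of two repeat tests at 20 µM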;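 also: tim10-1 mutant grown at permissive 25 °C to find synthetic lethal compounds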
A number is an active result; - = inactive; . = not tested or not shown.

SMILES	NALP3 yeast inh	tim23-1 inh	tim10-1 inh	PfHsp90 yeast 2	TIM10 inh	tim10-1 conf
COc1ccc(Cl)cc1C(=O)O/N=C(\N)c1ccccn1	-	-	-	-	-	.
CCCN1CCc2c(sc3nc(SCC)n(-c4ccccc4)c(=O)c23)C1	-	-	-	-	-	.
COc1ccc(-c2csc(NC(=O)C3COc4ccccc4O3)n2)cc1OC (centres undefined)	-	-	43.1	-	-	-
O=C1c2cccc3c(N4CCCCC4)ccc(c23)C(=O)N1CCO	-	-	46.1	-	-	-
O=S(=O)(Nc1ccc(-n2cccc2)cc1)c1ccc(Cl)cc1Cl	-	-	48	-	-	-
Cc1ccc(S(=O)(=O)NNC(=O)c2ccncc2)cc1	-	-	-	-	-	.
COc1cc(C(=O)Nc2ccc(S(=O)(=O)N3CCCCC3C)cc2)cc(OC)c1OC (centres undefined)	-	-	46	-	-	38
Cc1cc2ncn(-c3ncnc4sc5c(c34)CCCC5)c2cc1C	-	-	-	.	-	.
COc1ccc(C(=O)Nc2ccc(S(=O)(=O)N3CCCCC3C)cc2)c(OC)c1OC (centres undefined)	-	-	-	-	-	.
CC(C)C(=O)Nc1ccc(S(=O)(=O)Nc2ccccn2)cc1	-	-	-	-	-	.
CCOC(=O)c1sc(NC(=O)C2CC2)cc1C	-	-	54	-	-	-
COc1ccc(C2(O)CC3CCC(C2)N3c2cc(C)nc(-c3ccccc3)n2)cc1 (centres undefined)	-	-	42	-	-	32
S=c1[nH]nc(Nc2ccc(Cl)cc2)s1	-	-	40.4	-	-	34.2
COC(=O)c1ccccc1NC(=O)C1CC(=O)N(c2ccc(C)c(C)c2)C1 (centres undefined)	-	-	-	-	-	.
c1csc(-c2nc3ccccc3[nH]2)c1	-	-	-	-	-	.
O=C(CSc1nnc(COc2ccc(Cl)cc2)o1)NC1CC2CCC1C2 (centres undefined)	-	-	-	-	-	.
COc1ccccc1NC(=S)N1CC(C)(C)C1=O	-	-	-	-	-	.
O=[N+]([O-])c1c(C(Cl)Cl)nn(-c2ccccc2)c1N1CCOCC1	-	-	44	-	-	35
CCn1nnc(NC(=S)NC(=O)c2ccc(-c3cccc(Cl)c3)o2)n1	-	-	-	-	-	.
O=C(/C=C/c1ccccc1)N(c1ccccn1)C1CCCCC1	-	-	43	-	-	-
CCOc1ccc2nc(NC(=O)c3ccccn3)sc2c1	-	-	-	-	-	.
CCc1nc(N2CCN(C(C)=O)CC2)c2c3c(sc2n1)CC(C(C)(C)C)CC3 (centres undefined)	-	-	-	-	-	.
CCOc1ccc(-n2cc(C(=O)Nc3cccc(OC)c3)c3cc(OC)c(OC)cc3c2=O)cc1	-	-	41.8	-	-	35.9
Cc1ccc(OS(=O)(=O)c2c(C)nn(C)c2Cl)c(C)c1	-	-	-	-	-	.
O=C(NCc1nc2ccccc2[nH]1)c1cc2ccccc2oc1=O	-	-	41	-	-	-
SMILES	NALP3 yeast inh	tim23-1 inh	tim10-1 inh	PfHsp90 yeast 2	TIM10 inh	tim10-1 conf
CC(=O)N(c1ccccc1)C1CC(C)N(C(=O)c2ccccc2)c2ccccc21 (centres undefined)	-	-	42.1	-	-	-
O=C(N/N=C/c1ccc[nH]1)c1cc(-c2ccc(Cl)cc2)nc2ccccc12	-	-	56	-	-	51
CCOC(=O)N1CCN(C(=O)c2ccc(CSc3ccc(Cl)cc3)cc2)CC1	-	-	45	-	-	45
CC[C@@]1(C(=O)OC)N[C@H](CN(C)C(=O)c2ccc(F)cc2)[C@@H]2C(=O)N(Cc3ccccc3)C(=O)[C@@H]21	-	-	-	-	-	.
COc1ccc(Cl)cc1NC(=O)CN1CCC(n2nnc3cc(C)ccc32)CC1	-	-	-	-	-	-
[O-][n+]1c(/C=C/c2ccccc2)ccc2ccccc21	-	-	49	-	-	-
COc1ccc(N(C(=O)CCl)C(C(=O)NC2CCCCC2)c2cccnc2)cc1 (centres undefined)	-	-	41	-	-	32
O=C1CCC[C@@H]2Cc3nc4cc5c(cc4cc3[C@@H]3CCN1[C@H]23)OCO5	.	.	.	-	.	.
Cc1cccc(NC(=O)CCCCCN2C(=O)[C@@H]3Cc4ccccc4CN3C2=O)c1	-	-	-	-	-	.
Cc1ccc(-n2c(-c3ccccc3)c[n+]3c2CCC3)cc1	-	-	-	-	-	.
O=Cc1ccc(OC(=O)c2cc(Cl)nc3ccccc23)cc1	-	-	44	-	-	-
CN(C)CCCN(C(=O)c1ccc(S(=O)(=O)N2CCc3ccccc32)cc1)c1nc2ccc(Cl)cc2s1	-	-	43	-	-	34
O=C1CC(N2CCN(c3ccc(O)cc3)CC2)C(=O)N1c1ccc2c(c1)OCO2 (centres undefined)	-	-	-	-	-	.
Clc1ccc2ncc(-c3nnnn3-c3ccccc3)c(-c3ccccc3)c2c1	-	-	44	-	-	36
O=C(NC1CCCC1)C(c1ccc(F)cc1)N(C(=O)c1csnn1)C1CCCC1 (centres undefined)	-	-	-	-	-	.
O=C(Nc1cccc(C(F)(F)F)c1)N1CCC(c2nc(-c3ccc(F)cc3)no2)CC1	-	-	42	.	-	39
CCc1ccccc1OCC(=O)OCC(=O)N1CC(=O)Nc2ccccc21	-	-	-	-	-	.
COc1ccc(CCNC(=O)Cc2cc(OCc3ccccc3)c(OC)cc2[N+](=O)[O-])cc1OC	-	-	-	-	-	.
O=C(NCc1nc2ccccc2[nH]1)c1ccc(Cl)c(S(=O)(=O)N2CCCC2)c1	-	-	-	-	-	.
CCOC(=O)/C(C#N)=C1/C(=O)N(Cc2ccccc2)c2ccccc21	-	-	49	-	-	-
CSc1ccccc1NC(=S)N/N=C/c1cccn1Cc1ccc(F)cc1	-	-	44	-	-	-
O=C(CSc1nnnn1-c1ccccc1)N1CCCc2ccccc21	-	-	43.4	-	-	-
CN(C)S(=O)(=O)c1cccc(-c2cn3cc(Cl)ccc3n2)c1	-	-	45	-	-	34
CCC1Nc2ncnc(N3CCOCC3)c2N(Cc2ccc(Cl)cc2)C1=O (centres undefined)	-	-	-	-	-	.
c1ccc(C[C@H]2CNCCN2CC2(c3ccccc3)CC2)cc1	-	-	-	-	-	.
SMILES	NALP3 yeast inh	tim23-1 inh	tim10-1 inh	PfHsp90 yeast 2	TIM10 inh	tim10-1 conf
Nc1nc(N)c(C=Nc2ccc(Br)cc2)c(Nc2ccc(Br)cc2)n1	-	-	57	-	-	32
COc1cccc(CN(C)C(=O)C(Cc2ccccc2)NC(=O)c2ccccc2)c1OC (centres undefined)	-	-	-	-	-	.
COc1ccc(CN2C(=O)c3c(c(C)n(C)c3C)C2C(=O)NC2CCC(C)CC2)cc1 (centres undefined)	-	-	42	.	-	-
O=C(c1ccc(-c2cccc(C(F)(F)F)c2)o1)N1CCCCCCC1	-	-	41	-	-	30
CCc1ccc([C@@H]2CC=C(C(=O)O)[C@H](c3ccccc3F)N2S(=O)(=O)c2ccc(C)cc2)cc1	-	-	41	-	-	-
CC(C)N(C(=O)N1CCN(c2ccnc3cc(Cl)ccc23)CC1)C(C)C	-	-	40	-	-	29
Cc1cc(C)nc(N2N=C(CSc3ccc(Cl)cc3)CC2=O)n1	-	-	45	-	-	-
CCc1cccc(CC)c1NC(=O)CSc1nc2ccc(N3C(=O)C4C5C=CC(C5)C4C3=O)cc2s1 (centres undefined)	-	-	-	-	-	.
